Experimental data reported in PubChem BioAssay (NCATS).
Values joined by “and” are separate entries in the source; they are usually repeats but may differ in a detail not shown here. Equal entries are not always repeated. Inconclusive results are not listed. A number with no mark means an inactive call. Unless noted, calls follow the shape of the dose curve; as a rule, active = well fitted activation curve with a large enough effect; inconclusive = small, poorly fitted or top-dose-only effect; inactive = flat fitted curve, though single readings scatter.

System: not listed separately
Assay: qHTS assay for small molecule disruptors of the mitochondrial membrane potential - 5 hr assay (AID 651755; calls by dose curve; also: % is scaled to controls: 0 for no effect and ±100 for the full control effect; nearly all actives have a fitted effect of over 40% in size)
Settings: JC-1-type ratio dye; series mostly up to 92.2 µM; ratio change, negative = disruption: at the top concentration
Method in brief: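 HepG2 cells (2,000/well), attached overnight, exposed to compound 5 hr at 37C, then Mito-MPS dye 30 min. Fluorescence read for monomers (490/535 nm) and aggregates (540/590 nm).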

Row | Compound | ratio change, negative = disruption
1 | Nc1cc(Cl)ccc1Cl | 6.94%
2 | Nc1cccc(Cl)c1 | 4.78%
3 | ClCc1ccccc1 | 5.4%
4 | CCC/C=N/O | 0.623%
5 | COc1c(C(C)(C)C)cc([N+](=O)[O-])c(C)c1[N+](=O)[O-] | 0.806%
6 | O=S(=O)(Cl)c1ccccc1 | 3.72%
7 | c1ccoc1 | 0.866%
8 | Clc1ccccc1 | -3.09%
9 | ClC(Cl)(Cl)C(Cl)(Cl)Cl | -0.485%
10 | CCOC(=O)C1OC1(C)c1ccccc1 (configuration not stated) | -9.22%
11 | C/C=C/CC#N | -2.46%
12 | ClC(Cl)C(Cl)Cl | -3.25%
13 | C=CCCl | -2.9%
14 | Oc1c(Cl)cccc1Cl | -2.7%
15 | Brc1cccc(-c2ccccc2)c1 | -3.02%
16 | C=CCO | 0.489%
17 | OCCCCO | 1.46%
18 | Nn1cnnc1 | 2.52%

Row | Compound | ratio change, negative = disruption
19 | BrCCc1ccccc1 | 0.0551%
20 | CCCCOC(=O)c1ccccc1N | -5.47%
21 | Clc1cc(Cl)c(Cl)c(Cl)c1 | 0.0998%
22 | Cc1ccc(N)c(C)c1 | 5.95%
23 | C1CC2OC2CC1C1CO1 (configuration not stated) | -1.16%
24 | CN(C)C(=O)Cl | -1.01%
25 | CC(=O)NNc1ccccc1 | -3.28%
26 | O=C(Cl)OCc1ccccc1 | 0.939%
27 | C=CC(=O)OC | -4.17%
28 | CCN(CC)N=O | 3.57%
29 | OCC(Cl)CCl (configuration not stated) | -2.56%
30 | CC(C)CON=O | 0.807%
31 | CC[N+](=O)[O-] | -0.0955%
32 | CC(C)(Cl)[N+](=O)[O-] | -0.956%
33 | C[N+](=O)[O-] | 0.955%
34 | CC(C)OC(=O)Cc1ccccc1 | 1.44%
35 | ClCC(Br)CBr (configuration not stated) | 12.8%

Molecular target: Tumor necrosis factor (Homo sapiens) (UniProt P01375)
Sequence (P01375 whole entry, looked up): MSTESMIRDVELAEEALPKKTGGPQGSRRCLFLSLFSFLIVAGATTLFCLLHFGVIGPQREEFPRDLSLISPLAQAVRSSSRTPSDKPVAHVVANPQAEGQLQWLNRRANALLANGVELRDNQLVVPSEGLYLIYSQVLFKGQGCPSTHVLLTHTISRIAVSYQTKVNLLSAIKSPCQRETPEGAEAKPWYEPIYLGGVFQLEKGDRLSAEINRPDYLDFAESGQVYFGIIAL
Assay: qHTS assay to identify small molecules that stimulate Tumor Necrosis Factor-alpha (TNF-alpha) secretion (AID 651757; active = well fitted curve in the direction sought with a large enough effect in the signal ratio; the % refers to the signal ratio; also: 0% is about no effect)
Settings: Human cells, HTRF 665/615 ratio; series mostly up to 92.2 µM; activation (TNF-alpha secretion): at the top concentration
Method in brief: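 THP-1 cells were exposed to compounds for 17 hrs at 37 C, after which secreted TNF-alpha was measured by homogeneous HTRF (TR-FRET) using cryptate- and XL665-labeled anti-TNF-alpha antibodies, read after 3 hr at room temperature.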

Row | Compound | activation (TNF-alpha secretion)
36 | CC(C#N)CCC#N (configuration not stated) | -0.329%
37 | Nc1cccc(Cl)c1 | -0.166%
38 | ClCc1ccccc1 | 0.301%
39 | CCC/C=N/O | 0.554%
40 | COc1c(C(C)(C)C)cc([N+](=O)[O-])c(C)c1[N+](=O)[O-] | 0.441%
41 | C=CCOCC1CO1 (configuration not stated) | 0.0331%
42 | c1ccoc1 | -0.0232%
43 | Clc1ccccc1 | 0.164%
44 | ClC(Cl)(Cl)C(Cl)(Cl)Cl | -0.154%
45 | CCOC(=O)C1OC1(C)c1ccccc1 (configuration not stated) | -0.909%
46 | C/C=C/CC#N | 0.533%
47 | ClC(Cl)C(Cl)Cl | 0.439%
48 | C=CCCl | 0.0178%
49 | Oc1c(Cl)cccc1Cl | 0.0094%
50 | OCCCCO | -1.01%
51 | Nn1cnnc1 | 0.197%
52 | BrCCc1ccccc1 | -1.23%
53 | Cc1ccccc1[N+](=O)[O-] | -0.283%
54 | CCCCOC(=O)c1ccccc1N | 0.0504%
55 | Clc1cc(Cl)c(Cl)c(Cl)c1 | 0.703%
56 | CN(C)C(=O)Cl | -0.649%
57 | CC(=O)NNc1ccccc1 | 0.218%
58 | O=C(Cl)OCc1ccccc1 | 0.815%
59 | C=CC(=O)OC | 0.298%
60 | CCN(CC)N=O | 0.0298%
61 | OCC(Cl)CCl (configuration not stated) | 0.378%
62 | CC(C)CON=O | 0.809%
63 | CC[N+](=O)[O-] | 0.0099%
64 | CC(C)(Cl)[N+](=O)[O-] | 0.565%
65 | CC(C)OC(=O)Cc1ccccc1 | 0.0232%

System: not listed separately
Assay: qHTS assay to identify small molecules that stimulate interleukin-8 (IL-8) secretion (AID 651758; active = well fitted activation curve with a large enough effect in the signal ratio; the % refers to the signal ratio; also: 0% is about no effect)
Settings: HTRF ratio (665/615); series mostly up to 92.2 µM; activation: at the top concentration
Method in brief: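 THP-1 cells (2000/well) exposed to compound 16 h at 37 C; secreted IL-8 then detected by HTRF with cryptate- and XL665-labelled anti-IL-8 antibody pair after 1-3 h at room temperature.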

Row | Compound | activation
66 | CC(C#N)CCC#N (configuration not stated) | 4.84%
67 | CCC/C=N/O | -14.9%
68 | COc1c(C(C)(C)C)cc([N+](=O)[O-])c(C)c1[N+](=O)[O-] | 13%
69 | ClC(Cl)(Cl)C(Cl)(Cl)Cl | 6.86%
70 | CCOC(=O)C1OC1(C)c1ccccc1 (configuration not stated) | -13.2%
71 | C/C=C/CC#N | 1.49%
72 | Oc1c(Cl)cccc1Cl | -7.84%
73 | Clc1cc(Cl)c(Cl)c(Cl)c1 | -20.2%
74 | C1CC2OC2CC1C1CO1 (configuration not stated) | 25.8%
75 | CN(C)C(=O)Cl | 20.9%
76 | O=C(Cl)OCc1ccccc1 | 9.9%
77 | OCC(Cl)CCl (configuration not stated) | -2.94%

System: not listed separately
Assay: qHTS assay for environmental chemicals that activate the Aryl hydrocarbon Receptor (AhR) signaling pathway (AID 651777); also: % of control where 0% means no effect; nearly all actives have a fitted effect of over 15% in size
Settings: 1A2-DRE human hepatoma cells, luciferase, 24 h; activation: active compounds read high
Method in brief: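 Luminescence (One-Glo, 30 min, room temperature) reports AhR-driven luciferase in stably transfected human hepatoma cells bearing DRE and CYP1A2 promoter. Cells (1,200/well) were treated with compound for 24 hr at 37 C in qHTS format.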

Row | Compound | activation
78 | CC(C#N)CCC#N (configuration not stated) | -0.458%
79 | Nc1cccc(Cl)c1 | -0.221%
80 | CCC/C=N/O | -0.464%
81 | COc1c(C(C)(C)C)cc([N+](=O)[O-])c(C)c1[N+](=O)[O-] | 0.103%
82 | O=S(=O)(Cl)c1ccccc1 | 0.182% and 1.5%
83 | C=CCOCC1CO1 (configuration not stated) | -0.262%
84 | c1ccoc1 | -0.801%
85 | Clc1ccccc1 | -0.0364%
86 | ClC(Cl)(Cl)C(Cl)(Cl)Cl | 0.18%
87 | CCOC(=O)C1OC1(C)c1ccccc1 (configuration not stated) | -0.466%
88 | C/C=C/CC#N | -0.768%
89 | ClC(Cl)C(Cl)Cl | -2.65%
90 | C=CCCl | 1.05%
91 | Oc1c(Cl)cccc1Cl | 0.939%
92 | Brc1cccc(-c2ccccc2)c1 | -0.116%
93 | C=CCO | -0.568%
94 | OCCCCO | -0.427%
95 | Nn1cnnc1 | 0.198%

Row | Compound | activation
96 | BrCCc1ccccc1 | -0.177%
97 | Cc1ccccc1[N+](=O)[O-] | -1.35%
98 | CCCCOC(=O)c1ccccc1N | 0.138%
99 | Clc1cc(Cl)c(Cl)c(Cl)c1 | 0.248%
100 | Cc1ccc(N)c(C)c1 | -0.367%
101 | C1CC2OC2CC1C1CO1 (configuration not stated) | 1.2% and -1.91%
102 | CN(C)C(=O)Cl | -0.443%
103 | CC(=O)NNc1ccccc1 | 2.76%
104 | O=C(Cl)OCc1ccccc1 | 0.249%
105 | C=CC(=O)OC | 1.42%
106 | CCN(CC)N=O | -0.0915%
107 | OCC(Cl)CCl (configuration not stated) | 1.02%
108 | CC(C)CON=O | 1.53%
109 | CC[N+](=O)[O-] | -0.343%
110 | CC(C)(Cl)[N+](=O)[O-] | -0.364%
111 | C[N+](=O)[O-] | 0.25%
112 | ClCC(Br)CBr (configuration not stated) | -0.863%
